According to PubChem BioAssay (NCI):
The panel holds about 79,000 compounds, 15% with a hit somewhere; the sample as a whole holds those more often. A number with no mark means an inactive call. The source made the active and inactive calls. No stated cut-off is given here; in the data, active means growth inhibition above about 70%; inactive means the rest.

What was measured:
[1] = NCI Yeast Anticancer Drug Screen. Data for the rad50 strain (AID 155);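 further: 0% = growth of vehicle-only cultures of the same strain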; details: S. cerevisiae rad50 strain growth inhibition, hits give high values; at 50.0 µM unless noted
Outline: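 Cells are treated with compound, grown, and their growth is then scored against vehicle-only cultures of the same repair-deficient yeast strain.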

[2] = NCI Yeast Anticancer Drug Screen. Data for the mec2-1 strain (AID 157); details: S. cerevisiae mec2-1 strain, hits give high values; at 50.0 µM unless noted
Outline: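 Readout is yeast growth inhibition, normalised to vehicle-treated controls, in the mec2-1 strain exposed to compound.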

[3] = NCI Yeast Anticancer Drug Screen. Data for the sgs1 mgt1 strain (AID 161);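 further: 0% = growth of cultures given vehicle only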; details: S. cerevisiae sgs1 mgt1 strain, hits give high values; at 50.0 µM unless noted
Outline: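 This yeast growth screen uses a strain with defined DNA-repair lesions; compound-treated growth is compared with vehicle-treated growth.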

[4] = NCI Yeast Anticancer Drug Screen. Data for the cln2 rad14 strain (AID 165);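 further: 0% = growth equal to vehicle treated cultures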; details: S. cerevisiae cln2 rad14 strain, hits give high values; at 50.0 µM unless noted
Outline: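 Relative to vehicle controls, growth inhibition of compound-treated cln2 rad14 yeast was recorded.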

[5] = NCI Yeast Anticancer Drug Screen. Data for the bub3 strain (AID 167); details: S. cerevisiae bub3 mutant strain, hits give high values; at 50.0 µM unless noted
Outline: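 Part of a panel of yeast mutants defective in DNA damage repair or cell cycle regulation. Each strain is grown with compound, and inhibition is calculated relative to solvent-treated cultures.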

[6] = NCI Yeast Anticancer Drug Screen. Data for the mlh1 rad18 strain (AID 175); details: S. cerevisiae mlh1 rad18 strain growth inhibition, hits give high values; at 50.0 µM unless noted
Outline: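 Test agents were incubated with a yeast strain of defined genotype (DNA damage repair defect). Inhibition of growth was derived by comparison with vehicle-exposed cultures.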

SMILES | growth inhibition [1] | growth inhibition [2] | growth inhibition [3] | growth inhibition [4] | growth inhibition [5] | growth inhibition [6]
CC(=O)OCCOc1ccc2c(c1)OCO2 | 3.2% | -1.2% | 4.95% | -23.6% | -1.75% | 30.7%
COc1cc(C)c(C)c(OC(=O)c2c(C)c(C)c(OC)c(C)c2OC)c1C | 10.3% | -17.1% | 11.3% | 8.9% | 23.6% | 16.1%
CSc1nc2c(nc(N)n2C2OCC(O)C(O)C2O)c(=O)n1C (stereo unspecified) | 12.1% | 14.1% | 22.6% | 32.6% | 17.9% | 32.2%
CC1CCCCN1Cc1ccccc1COC(=O)c1ccc([N+](=O)[O-])cc1Cl (stereo unspecified) | 41.1% | 30.4% | 49.9% | 8.85% | 21.4% | -3.6%
CCCCN(C#N)CCCC | 3% | 1.75% | 27.6% | -97.3% | -16.1% | -32%
COc1cc(CNc2nc3ccc(C(F)(F)F)cc3nc2-c2ccccc2)cc(OC)c1OC | -14.3% | -3.05% | -28.4% | -10.2% | 2.25% | -4.55%
CN(C)CC=C(c1ccccc1)c1ccccc1 | -11.9% | -16.4% | -3.3% | -4.05% | -8.85% | 6.6%
COCCC(=O)OCCC(C)OC (stereo unspecified) | 21.6% | -4.1% | 3.65% | 1.95% | -42.2% | -11.2%
C=C(Br)CNC(=O)C(O)(c1ccccc1)c1ccccc1 | -4.15% | 3.65% | 0% | -15.6% | 5.15% | -16.9%
O=c1c(-c2ccccc2)c[nH]c2ccccc12 | 26.7% | 16.6% | 20.9% | 8.45% | -10.9% | 44.5%
COC(=O)C1(C)C=C(Nc2ccccc2)C(=O)N1c1ccccc1 (stereo unspecified) | -3.45% | -19.8% | 6.2% | 21.8% | 23.4% | 2.25%
Cc1c2ccccc2nc(CS(C)(=O)=O)[n+]1[O-] | -16.9% | -1.8% | -4.75% | -51.6% | -16.7% | -5.5%
CC1=C(c2ccccc2)C(c2ccccc2)=C(C)C1=NNc1ccc([N+](=O)[O-])cc1[N+](=O)[O-] | 10.6% | 11.8% | 0.8% | 16.4% | -3.25% | 1.4%
CN(C)Cc1ccccc1CC1(O)CCCC1 | 19.6% | -2.75% | -4.3% | -10.1% | 0.3% | -12.5%
Cc1c(NC(=S)NC(=O)c2ccc([N+](=O)[O-])cc2)c(=O)n(-c2ccccc2)n1C | 19.6% | 5.7% | 16.2% | 17.9% | 32.9% | 18.6%
N#CC(C(=O)/C(=N/Nc1nc(=S)[nH]n1N)C(C#N)c1ccccc1)c1ccccc1 (stereo unspecified) | -23.8% | -1.45% | -30.8% | 14.8% | -19.1% | -10.2%
CCN(CC)c1ccc(/C=N/Nc2cc(C)nc3ccc(C4CCCCC4)cc23)cc1 | 25.8% | 4.3% | 21.1% | 3.15% | -2.35% | 44.9%
COc1ccc(C2c3cc(OC)c(OC)cc3C(Cc3ccc([N+](=O)[O-])cc3)C2c2ccc([N+](=O)[O-])cc2)cc1OC (stereo unspecified) | 10.7% | 19.8% | -4.15% | 16.1% | 23.2% | 6.55%
Cc1cc(C)c2c(c1)CC(C)(C)CC2=O | 4% | -7.95% | -1.1% | 2.5% | -4.55% | -2.6%
CC(C)(Nc1ccccc1)C(=O)OC(C)(C)C(=O)Nc1ccccc1 | -7% | -25.5% | -12.4% | 2.05% | -6.45% | -7.4%
Cc1ccc([N+](=O)[O-])cc1NC(=O)Sc1ccc(C(C)(C)C)cc1C | 5.2% | 6.9% | 4.65% | -11.4% | 3.4% | 8.8%

SMILES | growth inhibition [1] | growth inhibition [2] | growth inhibition [3] | growth inhibition [4] | growth inhibition [5] | growth inhibition [6]
CC(=O)CC(=O)Nc1ccc(-c2ccc(NC(=O)CC(C)=O)c(Cl)c2)cc1Cl | -22.2% | -27.7% | -10.2% | 1.9% | -16.6% | -6.35%
COc1cc(OC)c(OC)cc1/C=C/c1nc2ccccc2s1 | 25.1% | 20.1% | 41% | 18.8% | 46.9% | 3%
NCC(O)C(O)C(O)CO (stereo unspecified) | 6.15% | -6% | -1.3% | -20% | 9.1% | -8.8%
CCCCC1(CC)COC(C)(CC)OC1 (stereo unspecified) | 29.4% | 15.7% | 5.3% | -26.6% | -19.4% | 17.5%
CN(C)CCNC(=O)Nc1cccc2ccccc12 | 16% | 8.35% | -0.8% | 16.6% | -6.5% | 2.25%
Cc1nc(N)c(N)c(=O)[nH]1 | -0.6% | -1.35% | -1.75% | -5.6% | -9.6% | -2.6%
CN(C)c1ccc(-c2nc(-c3cc4c(ccc5ccccc54)oc3=O)cs2)cc1 | 22.1% | 15.6% | -7.55% | 6.4% | -19.8% | -36%
Cc1cc(C)c2c(=O)n(-c3ccccc3C)c(=S)n(-c3ccccc3C)c2n1 | 31.4% | 8.35% | 2.25% | 1.95% | -4.1% | 24.7%
CN(O)C(=O)CCC(NC(=O)CCC(N)C(=O)O)C(=O)NCC(=O)O (stereo unspecified) | -25.4% | -9.3% | -11.9% | 0.1% | 1.6% | -51.8%
Cc1nc(SCC(=O)Nc2ccccc2)c2sc(=S)n(-c3ccccc3)c2n1 | -45.9% | -10.2% | -0.05% | -5.35% | -19.9% | -18.4%
CCOc1ccc(NC(=O)C(=O)CC(=O)c2c(C)n([O-])c3ccccc3[n+]2=O)cc1 | -5.95% | 3.8% | -34.5% | 7.2% | 0.1% | -10.8%
CC(C)OC(=O)c1ccc(CCC2=CC(=O)C(Br)=CC2=O)cc1 | 50.7% | 62.4% | 65.5% | 56% | 51% | 90% (active)
Cc1cc(C)nc(/N=C(/N)Nc2ccc(S(=O)(=O)NC(=O)Nc3ccccc3)cc2)n1 | 21.5% | 2.55% | 5.8% | 1.8% | 0% | -4.2%
CCOc1ccc([N+](=O)[O-])cc1[N+](=O)[O-] | 43.3% | 2.1% | -11.3% | -55.5% | -25.6% | -2.6%
COc1ccc(CCl)cc1OCc1ccccc1 | -33.7% | -17.8% | -16.7% | -24.4% | -14.7% | -21.2%
Cc1cc2ccccc2c[n+]1CC(O)C[n+]1cc2ccccc2cc1C | -18.9% | -31.1% | -36.4% | -27.7% | -45% | -0.8%
CC(C)(Oc1ccc(C(=O)c2ccc(Cl)cc2)cc1Cl)C(=O)N1CCN(c2ccccc2)CC1 | 2% | -46.1% | -0.85% | -55% | -9.2% | -5.9%
CCc1ccc(NS(=O)(=O)c2ccccc2[N+](=O)[O-])cc1 | 31.9% | 42.6% | 61.8% | 25.3% | 50.9% | 65.5%
Cc1cn(C2CC3C(COC(c4ccccc4)N3O)O2)c(=O)[nH]c1=O (stereo unspecified) | 0.1% | -8.65% | 21.2% | 2.7% | -2.95% | 7.15%
CCCCC(NC(=O)c1ccc2ccccc2n1)C(=O)O (stereo unspecified) | -0.35% | 9% | 1.5% | 7.35% | -8.7% | 20.2%
